This passage reports AC50 and outcome results from PubChem BioAssay (EPA / NIEHS).

Values joined by “and” are separate entries in the source; they are usually repeats but may differ in a detail not shown here. Equal values may be shown once. Inconclusive results are not listed. More than one record can exist for a structure, and the calls need not agree. Active and inactive are the calls of the source. Rule for the calls: active = hit-call score of the fitted dose curve at least 0.9, where 1 is the maximum; inconclusive = response in the unintended direction; inactive = score below 0.9.

The term AC50 denotes the concentration giving half of the maximal activity seen.

The nature of the experiment: CCTE_Shafer_MEA_dev_LDH: CCTE's Lactate Dehydrogenase Assay for Cytotoxicity in the Neural Network Formation Assay, Shafer Lab (AID 2284068).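 Note: exposure for twelve days from plating with re-dosing on DIV 5 and 9.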 On the procedure:
CCTE_Shafer_MEA_dev assay is conducted using Axion Biosystems 48 well microelectrode array (MEA) plates and Maestro recording system. Each well of the MEA plate contains a grid of 16 microelectrodes embedded in the culture surface. Electrically active cells, such as neurons, can be cultured over the electrodes, and electrical activity in these cells can be recorded extracellularly. The spontaneous firing of neurons is captured from each electrode on a microsecond timescale providing both temporally and spatially precise data. […] The CCTE_Shafer_MEA_dev assay uses primary cultures of rat cortical neurons. Recordings are made on days post-plating 5, 7, 9 and 12. As these cultures mature over time, neural networks develop functional activity and form cohesive networks in which electrical activity can be highly coordinated. CCTE_Shafer_MEA_dev_LDH is 1 of 19 assay components of the CCTE_Shafer_MEA_dev assay. It measures the lactate dehydrogenase enzyme activity using spectrophotometry.Data from the assay component CCTE_Shafer_MEA_dev_LDH was analyzed into 1 assay endpoint. This assay endpoint, CCTE_Shafer_MEA_dev_LDH, was analyzed in the positive analysis fitting direction relative to DMSO as the negative control and baseline of activity. Using a type of viability reporter, loss-of-signal activity can be used to understand cell viability.
On the day prior to culture, each well was coated thoroughly with 150 uL of 0.05% polyethyleneimine (PEI, Sigma Cat P3143) in 50 mM HEPES (Sigma Cat H7523) at a pH of 8. The plate was incubated at 37C for one hour. PEI was rinsed out with 500 uL of sterile water three times. Plates were stored at 4C until the day of culture. This culture was plated at a seeding density of 1.5 x 10^5 cells/well on a 48-well MEA plate, prepared as described above. Cells were administered via a 25 uL media/laminin ([…]; Sigma Cat L2020-1MG) drop directly onto the microelectrode array, as adding the cells with the laminin results in better attachment than pre-coating with laminin. After 2 hours, an additional 475 uL of cortical media was added and the cells returned to the incubator. Exposure starts at day 0 of plating and is continued over twelve days of network development until the experiment is terminated. Cells are fed with fresh medium on DIV 5 and 9, following the recordings on those days. The entire volume of media in the well is exchanged and any vehicle or compound treatment is renewed. Complete details are found in OP-NHEERL/ISTD/SBB/TJS/2015-03-r0 (available on request, email shafer.tim@epa.gov). Measurement of the electrical activity is non-invasive, and recordings can be made from the same plate over multiple different days of the culture. In cortical neurons, this allows for the measurement of extracellular action potentials over the period during which networks form in the MEA plate.
As for `CC[C@H](C)[C@H]1O[C@]2(C=C[C@@H]1C)C[C@@H]1C[C@@H](C/C=C(\C)[C@@H](O[C@H]3C[C@H](OC)[C@@H](O[C@H]4C[C@H](OC)[C@@H](O)[C@H](C)O4)[C@H](C)O3)[C@@H](C)/C=C/C=C3\CO[C@@H]4[C@H](O)C(C)=C[C@@H](C(=O)O1)[C@]34O)O2` (tested in a mixture with another compound), the half-maximal activity concentration (AC50) is 522 nM (active) and 0.537 nM (active).
Regarding `CC1(C)C(C=C(Cl)Cl)C1C(=O)OC(C#N)c1ccc(F)c(Oc2ccccc2)c1` (stereo not drawn), the outcome was inactive and the concentration at half-maximal activity (AC50) was 42.3 µM (active).
On to `COP(=O)(OC)OC=C(Cl)Cl`, for which the molecule was classed as inactive and the AC50 was 3.8 µM (active).
Consider `ClC1C(Cl)C(Cl)C(Cl)C(Cl)C1Cl` (stereo not drawn), for which the outcome was inactive.
For `CCC(C)(C)C(=O)OC1=C(c2ccc(Cl)cc2Cl)C(=O)OC12CCCCC2`, the outcome was inactive.
`CC(C)N(C(=O)COc1nnc(C(F)(F)F)s1)c1ccc(F)cc1`: the outcome was inactive and the AC50 was 15 µM (active).
Regarding `O=C(O)COc1ccc(Cl)cc1Cl`, the AC50 was 15 µM (active).
The same measure, in the same setting: then `O=S1OCC2C(CO1)C1(Cl)C(Cl)=C(Cl)C2(Cl)C1(Cl)Cl` (stereo not drawn), with 8.55 µM (active).
With `O=S(=O)(O)C(F)(F)C(F)(F)C(F)(F)C(F)(F)C(F)(F)C(F)(F)C(F)(F)C(F)(F)F`, the call was inactive and the AC50 was 16.4 µM (active).
Take `CC1(c2ccc(Oc3ccccc3)cc2)OC(=O)N(Nc2ccccc2)C1=O` (stereo not drawn): the AC50 was 3.28 µM (active).
The same measure, in the same setting: then `Oc1cc(Cl)ccc1Oc1ccc(Cl)cc1Cl`, with 6.58 µM (active); and `CNC(=O)CSP(=S)(OC)OC`, with 66.6 µM (active) and 24.2 µM (active).
As to `O=[N+]([O-])/N=C1\NCCN1Cc1ccc(Cl)nc1`, the call was inactive.
The same measure, in the same setting: then `O=C(O)C(F)(F)C(F)(F)C(F)(F)C(F)(F)C(F)(F)C(F)(F)C(F)(F)F`, with “inactive”.
